The campaign covered roughly 120,000 compounds. About 5,300 (4.4%) were called active. Entries that show only a call come without a potency. Another 22% or so got no clear call; they are omitted. Calls come from the whole dose curve; as a rule, active = well fitted inhibition curve with a large enough effect; inconclusive = small, poorly fitted or top-dose-only effect; inactive = no such curve, though single readings can be large or run the other way. Many of the other results were omitted from the sample, so actives are more common in it than they were.
Test: qHTS Primary assay for Inhibitors of Plasmodium falciparum Dd2 growth in vitro; note: nearly all actives have a fitted effect of over 65% in size
Conditions: P. falciparum Dd2 growth, SYBR Green, 72 h; series mostly up to 28.9 µM
How it was run: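 Infected erythrocytes (Dd2, 0.3% parasitemia, 2.5% hematocrit final) are added to compound in RPMI-1640/Albumax II medium, grown 72 h at 37C in low oxygen, then lysed with saponin/Triton-X containing SYBR Green and read by fluorescence.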
In the case of `CCOc1ccc(NC(=O)c2cnn(-c3ccccc3)c2-n2cccc2)cc1`, the Potency is reported as “inactive”.
For `CN(CC1CCOC1)C(=O)Nc1ccc(Cl)cc1` (stereo not drawn), the outcome was “inactive [at 5.79 µM]”.
For `COc1cc2c(cc1Oc1cccc(N(C)C)c1)NC(=O)C21CCN(c2cnccn2)CC1`, the Potency was 0.891 µM (active).
In the case of `O=C1OC[C@@H]2CCN(Cc3ccncc3)Cc3ccc(F)cc3N12`, the Potency is reported as “inactive”.
With `Cc1ccc(C(=O)Nc2ccc3ncnc(N4CCCCC4)c3c2)s1` the Potency was “inactive”.
In the case of `Cc1cccc(Nc2nc(C)nc(N)c2S(=O)(=O)c2ccccc2)c1`, the Potency is reported as “inactive”.
In the case of `O=C1OC[C@@H]2CCN(Cc3ccccc3)Cc3ccccc3N12`, the Potency is reported as “inactive”.
In the case of `COc1cccc(CC(=O)N2CCC(c3nc(CCOc4ccc(F)cc4)no3)C2)c1` (stereo not drawn), the Potency is reported as “inactive”.
For `Cn1ccnc1C(=O)N1CCC2(CC1)CN(c1ncccn1)CC2CO` (stereo not drawn), the Potency was “inactive”.
For `COc1c(F)cccc1CN1CCOc2cc([S+](=O)([O-])N(C)C)ccc2C1`, the Potency was “inactive”.
For `COc1ccc(C(=O)Nc2cccc(-c3nnc4n3CCCC4)c2)cc1`, the Potency was 10 µM (active).
For `CCN(CC)C(=O)C(NC(=O)c1ccc(OC)cc1)C1CCN(C(=O)C(C)C)CC1` (stereo not drawn), the Potency was “inactive”.
In the case of `O=C(C1CCCC1)N1CCCC(c2noc(COc3ccccc3)n2)C1` (stereo not drawn), the Potency is reported as 8.91 µM (active).
For `CC[C@@H](NC(=O)CC1CCN(Cc2ccccc2)CC1)C1CC(O)C1` (stereo partly drawn), the Potency was “inactive”.
With `CCCn1c2ccccc2c2cnn(CC(=O)N(C)c3ccccc3CC)c(=O)c21` the Potency was “inactive”.
In the case of `CN1C(=O)CC[C@]2(C(=O)NCC3CCCCC3)CCCC[C@@H]12`, the Potency is reported as “inactive”.
In the case of `O=C(CN1CCCC1=O)NC1CCCc2nc(-c3ccccc3)ncc21` (stereo not drawn), the Potency is reported as “inactive”.
In the case of `COc1ccc(-c2cc(N3CCC(NC(=O)c4ccc5c(c4)OCO5)CC3)n[nH]2)cc1`, the Potency is reported as “inactive”.
With `COC[C@@H]1CN(Cc2ccc(F)c(OC)c2)C[C@H]1C(=O)N(C)C` the Potency was “inactive”.
In the case of `CCN(CCCNC(=O)Cn1ncc2c3ccccc3n(C)c2c1=O)Cc1ccccc1`, the Potency is reported as “inactive”.
With `COc1ccc(-c2cn3c(n2)sc2cc(C(=O)Nc4ccccc4F)ccc23)cc1` the Potency was “inactive”.
For `Cc1ccc(S(=O)(=O)c2c(Nc3cccc(Cl)c3)sc(C(=O)c3ccc4c(c3)OCO4)c2N)cc1`, the Potency was 7.94 µM (active).
In the case of `Cc1ccccc1N(C)C1CN(Cc2cccc3ccccc23)C1`, the Potency is reported as 10 µM (active).
For `Cc1nc(-c2ccc(C(F)(F)F)cc2)cc([C@H]2CN3CC[C@H]2C[C@@H]3CNC(=O)C2CCC2)n1`, the Potency was “inactive”.
For `O=C(c1ccc2cc[nH]c2n1)N1CCOCC1`, the Potency was “inactive”.
For `CCOC(=O)c1ccc(NC(=O)Cn2ccn3nc(-c4ccccc4)c(CO)c3c2=O)cc1`, the Potency was “inactive”.
In the case of `O=C(N[C@@H]1CN(Cc2c(F)cccc2F)C[C@H]1CO)c1ccccc1`, the Potency is reported as “inactive”.
For `O=C(c1cccc2[nH]ccc12)N1C[C@@H](CO)[C@H](c2ccccn2)C1`, the Potency was “inactive”.
With `COc1ccc(-c2cc([C@H]3CN4CC[C@H]3C[C@@H]4CNC(=O)c3ccccc3)n(C)n2)cc1OC` the Potency was 11.2 µM (active).
For `COc1cc2c(cc1Oc1cccc(N(C)C)c1)NC(=O)C21CCN(Cc2ccccn2)CC1`, the Potency was “inactive”.
With `Cn1nccc1CN1CC(Oc2ccc(F)c(F)c2)C1` the Potency was “inactive”.
For `O=C(N1CCCC1)N1CCCC(c2nnc3n2CCNC3)C1` (stereo not drawn), the Potency was “inactive”.
For `COc1ccc(C(=O)N2CCOC3(CCN(C(=O)c4c(C)noc4C)CC3)C2)cc1`, the Potency was “inactive”.
For `O=C(Nc1ccccc1)[C@H]1CN2CCC1C[C@@H]2Cn1cc(CO)nn1` (stereo partly drawn), the Potency was “inactive”.
For `O=C(Nc1ccc2ncnc(N3CCCCC3)c2c1)C1CCCCC1`, the Potency was “inactive”.
With `Cc1ccc(NC2=C(c3ccc(C(F)(F)F)cc3)C(=O)c3ccccc32)cc1F` the Potency was 0.178 µM (active).
In the case of `Cc1nc(-c2ccccc2)cc([C@H]2CN3CC[C@H]2C[C@@H]3CNC2CCN(C)CC2)n1`, the Potency is reported as “inactive”.
For `CC1=Nc2cc(C(=O)NCc3ccc(C)cc3)ccc2Sc2ccc(Cl)cc21`, the Potency was “inactive”.
For `C[C@H](O)c1onc(-c2ccc(F)cc2)c1C(=O)N1CCC1`, the Potency was “inactive”.
For `COc1ccc(N2C(=O)C3(CCCCC3)C2C(=O)NCCc2ccncc2)cc1` (stereo not drawn), the Potency was “inactive”.
For `CCCNC(=O)[C@@H]1Cc2cn(Cc3cc(C)on3)c3cccc(c23)[C@H](CC(C)C)N1`, the Potency was “inactive”.
For `O=C(c1ccc(OC(F)(F)F)cc1)N1CCC(n2cc(-c3nc(C4CC4)no3)nn2)C1` (stereo not drawn), the Potency was “inactive”.
In the case of `CN(Cc1ccccc1)C[C@H]1CN2CC[C@H]1C[C@@H]2CNC(=O)Nc1ccsc1`, the Potency is reported as 10 µM (active).
In the case of `Cc1ccc(S(=O)(=O)N2CCCC(CCC(=O)NC3CCCCC3)C2)cc1` (stereo not drawn), the Potency is reported as 12.6 µM (active).
With `COc1ccc(-c2cc(-c3ccc(F)cc3)nc3c2COc2ccccc2-3)cc1` the Potency was “inactive”.
For `Cc1ccc(-c2nnc(Nc3cccc(Br)c3)c3ccccc23)cc1S(=O)(=O)NCC1CCCO1` (stereo not drawn), the Potency was 11.2 µM (active).
With `CC(c1cccs1)N(C)Cc1ccncc1` (stereo not drawn) the Potency was “inactive”.
In the case of `CCOc1ccccc1NC(=O)N1CCC(n2c(C)cnc2-c2cccnc2)CC1`, the Potency is reported as “inactive”.
For `O=C1[C@@H]2C[C@@H](O)CN2C2(CN(Cc3ccc(OC(F)(F)F)cc3)C2)C(=O)N1Cc1ccccc1Cl`, the Potency was “inactive”.
For `C=C(C)COc1ccccc1C(=O)NC(C(=O)O)c1c(C)n[nH]c1C` (stereo not drawn), the Potency was “inactive”.
In the case of `O=C(NCc1ccccc1)[C@@H]1C[C@@H](c2ccc(F)cc2)N([S+](=O)([O-])c2cccnc2)C1`, the Potency is reported as “inactive”.
With `Cc1cc(OC2CN([S+](=O)([O-])c3ccccc3)C2)ccc1F` the Potency was “inactive”.
In the case of `CCCCS(=O)(=O)c1oc(-c2cccs2)nc1S(=O)(=O)c1ccccc1`, the Potency is reported as 10 µM (active).
For `COc1ccc(CN2CCOc3nc(-c4cc(F)cc(OC)c4)ncc3C2=O)cc1`, the Potency was “inactive”.
In the case of `COc1ccc(-n2nc(C)c([C@H]3C=C[C@@H](OC(=O)Nc4cccc(F)c4)C3)c2C)cc1`, the Potency is reported as 10 µM (active).
For `O=[S+]1([O-])NCC2(CCCN(Cc3ccncc3)C2)Oc2ncccc21` (stereo not drawn), the Potency was “inactive”.
In the case of `O=C(NC1CCNC1)C1CCN(c2nc(-c3ccccc3)nc3c2CCC3)CC1` (stereo not drawn), the Potency is reported as 7.08 µM (active).
In the case of `COCCNC(=O)c1ccc2c(c1)N=C(C)c1cc(C)ccc1S2`, the Potency is reported as “inactive”.
In the case of `Cc1ccc(-n2nc3n(c2=O)CCN(C(=O)C(C)(C)C)C3)cc1`, the Potency is reported as “inactive”.
For `COc1cccc(CN2Cc3nc(Nc4cccc(F)c4)ccc3OCC2=O)c1`, the Potency was “inactive”.
With `O=C(O)Cn1ccc2cc(OCCc3cccc(-c4cccnc4)c3)cnc21` the Potency was “inactive”.
For `O=C(CSc1oc(-c2ccc(F)cc2)nc1S(=O)(=O)c1ccc(Br)cc1)NC1CCCCC1`, the Potency was “inactive”.
For `NC(=O)Cn1ccc2cc(OCC3CCN(c4cnccn4)CC3)cnc21`, the Potency was “inactive”.
With `COc1ccc(CNC(=O)c2cccc3c2CCN3C(=O)c2ccc(F)cc2)cc1OC` the Potency was “inactive”.
With `COc1cccc(SCC(=O)NCc2cc3n(n2)CCNC3)c1` the Potency was “inactive”.
In the case of `O=C(NC1CCCN(c2cc(-c3ccc(Cl)cc3)[nH]n2)C1)c1ccccc1F` (stereo not drawn), the Potency is reported as “inactive”.
In the case of `Cc1ncc2n1C(=O)N(C1CCN(C(=O)c3ccc(Cl)cc3)CC1)C2`, the Potency is reported as “inactive”.
For `COc1ccc(-c2cc([C@H]3CN4CC[C@H]3C[C@@H]4COC(=O)NC(C)C)nc(C)n2)cc1`, the Potency was “inactive”.
For `COc1ccc(N2C(=O)CSC23CCN(C(=O)c2ccc(C)cc2)CC3)cc1`, the Potency was “inactive”.
For `Cc1cccc(C)c1NC(=O)Cn1ccn2nc(-c3ccccc3)c(CO)c2c1=O`, the Potency was “inactive”.
In the case of `Cc1ccccc1NC(=O)N1CCC(CCNC(=O)c2ccoc2)CC1`, the Potency is reported as “inactive”.
For `CCOC(=O)c1ccc(NC(=O)c2c(NCc3cccs3)sc3c2CCCC3)cc1`, the Potency was 10 µM (active).
For `C=CCN(C)C[C@H]1CN2CC[C@H]1C[C@@H]2CNC(=O)Nc1cccc(SC)c1`, the activity, negative = inhibition was -1.33% [at 44.1 µM] (inactive).
For `COc1ccccc1C(=O)N1CCCN(CCc2ccccc2)c2ccccc21`, the Potency was 11.2 µM (active).
With `O=C1CCNCCCOCCN1` the Potency was “inactive”.
For `Cc1ccc(Nc2nnc(-c3ccc(C)c(S(=O)(=O)N4CCCCC4)c3)c3ccccc23)cc1`, the Potency was “inactive”.
For `Cc1cc(OC2CN([S+](=O)([O-])c3cccs3)C2)ccc1F`, the Potency was “inactive”.
With `Cc1cc2nc3n(c(=O)c2n1CC(=O)NCc1ccccc1Cl)CCCC3` the Potency was “inactive”.
For `CN(C)C[C@@H]1CN(S(C)(=O)=O)C[C@H]1NC(=O)c1ccc2ncccc2c1`, the Potency was “inactive”.
For `COc1cccc(-c2ccnc3nc(-c4ccccc4OC)nn23)c1`, the Potency was “inactive”.
For `COc1cccc(C(=O)c2sc3nc(-c4ccccc4)cc(C(F)(F)F)c3c2N)c1`, the Potency was “inactive”.
In the case of `Cc1ccc(-n2c(=O)c3cccnc3n2CC(=O)Nc2ccccc2C(F)(F)F)cc1C`, the Potency is reported as 8.91 µM (active).
For `CCOc1ccc(C2Cn3nnc(-c4nc(-c5cccc(F)c5)no4)c3CO2)cc1` (stereo not drawn), the Potency was “inactive”.
For `COc1nc2nc(CC3CC3)n(C)c2cc1-c1ccc(CO)cc1`, the Potency was “inactive”.
In the case of `CCC(CC)C(=O)N1CC(C(=O)N(C)C)C2(CCOCC2)C1` (stereo not drawn), the Potency is reported as “inactive”.
In the case of `Cc1nn(-c2ccc(C(C)C)cc2)c(C)c1[C@@H]1C=C[C@@H](NC(=S)NCC(C)C)C1`, the Potency is reported as 12.6 µM (active).
With `Cc1ccc(C(=O)N2CCC(CCC(=O)NC3CCCCC3)CC2)cc1` the Potency was “inactive”.
With `COCC(=O)N(C1CCOCC1)C1CCN(S(=O)(=O)c2ccccc2C)CC1` the Potency was “inactive”.
With `CCOC(=O)C1CCN(c2nc3c(S(=O)(=O)c4ccc(CC)cc4)nnn3c3ccc(Cl)cc23)CC1` the Potency was “inactive”.
For `CC(C)CCN1C(=O)CC[C@]2(C(=O)N3CCN(C)CC3)CCCC[C@@H]12`, the Potency was 11.2 µM (active).
For `O=C(Cn1nc2n(c1=O)CCCC2)Nc1ccc(Cl)cc1`, the Potency was “inactive”.
In the case of `Cc1cc(=O)n(CC(=O)Nc2cccc([N+](=O)[O-])c2)c(-n2nc(C)cc2C)n1`, the Potency is reported as “inactive”.
With `CN1CCC(N2CC[C@H](c3nc4ccccc4s3)C2)CC1` the Potency was “inactive”.
With `CCOC(=O)c1c(NC(=O)c2cc(-c3ccc(Cl)cc3)on2)sc2c1CCCC2` the Potency was “inactive”.
In the case of `Cc1cccc(CN2CCc3ncc(C(=O)NCc4ccccc4)n3CC2)n1`, the Potency is reported as “inactive”.
In the case of `c1ccc2c(c1)CCN2C1CN(Cc2cccc3ccccc23)C1`, the Potency is reported as “inactive”.
For `COc1ccc(N2CCN(C(=O)COc3ccc(NC(C)=O)cn3)CC2)cc1`, the Potency was “inactive”.
With `COc1ccccc1/C=C/c1nc(C#N)c(NC(C)c2ccccc2)o1` (stereo not drawn) the Potency was 4.47 µM (active).

Source: PubChem BioAssay AID1347417 (National Center for Advancing Translational Sciences (NCATS), 2020)
Potency is the fitted concentration of half-maximal effect.
